Source: PubChem
The list is not random: actives were taken first. Their share in the collection is about 4.2%.
SW480 rerep = A quantitative high throughput screen for small molecules that induce DNA re-replication in SW480 colon adenocarcinoma cells. AID 624297, 2012. 340,000 tested, 1.8% active. SW480 DNA re-replication, Hoechst DNA content imaging, 48 h. Potency, µM (series often up to 46.1 µM), inactives show at the highest dose re-replication activation, usual class: activators; note: % of control where 0% means no effect; nearly all actives have a fitted effect of over 55% in size
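Image-based read-out: total Hoechst fluorescence of nuclei (405 nm excitation, 500-530 nm emission), with hits raising the fraction of high-intensity nuclei. SW480 colon cells incubated 48 hr with compounds at 37 C.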
A-T KAP1 phos = qHTS Assay for Identifying a Potential Treatment of Ataxia-Telangiectasia | AID 485349, 2010 | F2112 A-T fibroblasts, KAP-1 phosphorylation AlphaLISA; neocarzinostatin DNA damage 30 min before lysis | 320,000 tested, 0.19% active | Potency, µM (doses to about 57.5 µM), for the others: at the highest dose activation, hits mostly activators; note: % of control where 0% means no effect; nearly all actives have a fitted effect of over 45% in size
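hTERT-immortalized A-T patient fibroblasts (F2112), 500 cells/well in OPTI-MEM, 1% FBS, got compounds for 60 min, then NCS for 30 min at 37C. Lysates were then assayed for phospho-KAP-1 by AlphaLISA (anti-pKAP1 donor, anti-KAP1 acceptor beads), 6 hr at 25C.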
MCF10A rereplic = A quantitative high throughput screen for small molecules that induce DNA re-replication in MCF 10a normal breast cells; MCF 10A DNA re-replication, Hoechst nuclear intensity, 48 h; Potency, µM (series often up to 46.1 µM), for inactives: at the highest dose activity, positive = re-replication, hits mostly activators; 350,000 tested, 2.9% active; note: % of control where 0% means no effect; nearly all actives have a fitted effect of over 50% in size
Mito fusion act = qHTS Assay for Small Molecule Inhibitors of Mitochondrial Division or Activators of Mitochondrial Fusion | S. cerevisiae fusion-defective mutant growth rescue, CellTiterGlo 48 h | Potency, µM (series often up to 46.1 µM), inactives show at the top dose growth rescue (activation), hits mostly activators | 320,000 tested, 0.23% active | AID 485298, 2010; note: % of control where 0% means no effect; nearly all actives have a fitted effect of over 45% in size
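Luminescent cell viability in 1536-well qHTS format served as the measure of rescued growth in ts fusion-mutant S. cerevisiae cultured on non-fermentable YPEG for 48 hours at 37C.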
a7 integrin act = qHTS for Activators of Integrin-Mediated Alleviation for Muscular Dystrophy; alpha7betagal myoblasts, beta-gal FDG fluorescence, 48 h; 350,000 tested, 0.064% active; AID 624291, 2012; Potency, µM (top dose mostly 38.3 µM), for the others: at the top dose activation, usual class: activators;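 note: 100% = response of the positive control SU9516; nearly all actives have a fitted effect of over 60% in size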
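Alpha7betagal+/- myoblasts (passage 13) were plated 16-24 hr, then exposed to compounds (1:260 dilution of DMSO stock) for 48 hours at 37C. After MPER lysis, β-galactosidase reporter activity was read as FDG fluorescence (ex 480/em 540) after 30 minutes.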
Active calls of the source: *; ? = inconclusive; / = no result given; [ ] = remark or other dose. Calls come from the whole dose curve; as a rule, active = well fitted activation curve with a large enough effect; inconclusive = small, poorly fitted or top-dose-only effect; inactive = no such curve, though single readings can be large or run the other way. Potency is the fitted concentration of half-maximal effect.

SMILES	SW480 rerep	A-T KAP1 phos	MCF10A rereplic	Mito fusion act	a7 integrin act
O=C(NN1CCN(Cc2ccccc2)CC1)c1ccc(N2CCOCC2)c([N+](=O)[O-])c1	-8%	2%	6%	-4%	-17%
O=C(O)c1cccc(Cn2c(Cl)c(/C=N/NC(=O)c3ccc(O)cc3)sc2=O)c1	3%	8%	1%	-3%	18%
Cc1ccc(-c2nnc(N3CCN(C(=O)COc4cccc(C)c4)CC3)c3ccccc23)cc1	-14%	10%	6%	13µM*	-17%
Cn1c(/C(C#N)=C/c2ccc(O)cc2)nc2ccccc21	-8%	-15%	-1%	-1%	-2%
Cc1ccc(OC(=O)c2cccc(C(=O)Oc3ccc(C)cc3)n2)cc1	0%	-1%	1%	0%	?
CCOc1ccc(NC(=O)CSc2n[nH]c(N)n2)c([N+](=O)[O-])c1	12%	1%	3%	-5%	-15%
C[C@@H]1CN([C@H](C)CO)C(=O)CCCn2nncc2CO[C@@H]1CN(C)S(=O)(=O)c1cccc(F)c1	/	/	/	/	26%
Cc1cccc(-n2c(C)nc3cc(C(=O)NCCN4CCOCC4)ccc32)c1	/	/	/	/	5%
CCOC(=O)c1[nH]c(C)c(C(=O)Nc2ccc(C)cc2C)c1C	10µM*	2%	13µM*	7%	0%
CCNc1nc(Oc2c(Cl)cccc2Cl)cc(C(F)(F)F)n1	-7%	15%	?	-3%	-2%
Cc1cc(S(=O)(=O)NCc2cccs2)ccc1-n1cnnn1	-1%	0%	0%	-6%	-14%
CC1(C)CC(=O)C=C(c2ccc(-c3cccc4c3sc3ccccc34)cc2)C1=O	/	/	/	/	12%
O=C(c1ccccc1)C(CN1CCCCC1)c1ccccc1 (stereo not drawn)	1.5µM*	/	4.1µM*	/	-62%
CCOc1ccc(C(=O)C(CN2CCOCC2)c2ccccc2)cc1 (stereo not drawn)	5.2µM*	-8%	7.3µM*	15%	-54%
CC(=O)C1=C(C)NC(SCC(=O)c2cc(Cl)ccc2Cl)=C(C#N)C1c1ccco1 (stereo not drawn)	?	1%	?	23%	1%
CCOc1ccc(NC(=O)CSc2nc(-c3cccs3)cc(C(F)(F)F)n2)c([N+](=O)[O-])c1	11%	9%	12µM*	-6%	-13%
Cc1ccc(S(=O)(=O)c2cc3c(=O)n4ccccc4nc3n(CCCN3CCOCC3)c2=N)cc1C	23µM*	7%	23µM*	1%	6%
CC(C)COc1ccc(-c2cc(C(=O)NN)[nH]n2)cc1	0%	3%	18%	10%	5%
Cc1ccc(CC#N)c(-c2c(CC#N)ccc(C)c2C)c1C	/	/	/	/	-13%
Cc1nc(NC(=O)c2ccco2)sc1-c1csc(Nc2ccc(Cl)cc2Cl)n1	?	24%	16µM*	13%	-20%
COCCn1c(=N)c(S(=O)(=O)c2ccc(F)cc2)cc2c(=O)n3cccc(C)c3nc21	?	-6%	3.7µM*	4%	-9%
Cc1cccc2cc(C#N)c(N3CCC(O)CC3)nc12	?	3%	?	6%	12%
O=C(/C=C/c1cccc([N+](=O)[O-])c1)c1cccs1	5.8µM*	?	3.3µM*	-14%	-65%
O=C(O)CCCNC(=O)c1ccc(NC(=O)Cc2ccc(Cl)cc2)cc1	0%	2%	-16%	-7%	-18%
CNc1ccc(/C=C/C(=O)c2cccc3ccccc23)cc1[N+](=O)[O-]	16µM*	-12%	?	29%	1%
SMILES	SW480 rerep	A-T KAP1 phos	MCF10A rereplic	Mito fusion act	a7 integrin act
O=[N+]([O-])c1ccc(C=NN2CCOCC2)s1	/	/	/	/	-10%
CC(CCc1ccccc1)NC(=O)COC(=O)c1cc(NS(=O)(=O)c2ccc(Cl)c([N+](=O)[O-])c2)ccc1O (stereo not drawn)	11%	-10%	6.5µM*	-4%	-24%
CCCNC(=O)/C(C#N)=C1\N=C(NC(=O)c2cccs2)c2ccccc21	-3%	7%	-4%	-5%	-15%
NC(=S)N/N=C/c1ccc(-c2ccccc2)o1	22%	1%	0.73µM*	0%	-39%
CC(=O)N1CCN(S(=O)(=O)c2cccc(C(=O)N3CCN(S(=O)(=O)c4c(C)c(C)cc(C)c4C)CC3)c2)CC1	/	/	/	/	-13%
COc1ccccc1Cn1c(=S)[nH]c2cc(C(=O)N3CC(C)CC(C)C3)ccc2c1=O (stereo not drawn)	/	/	/	/	0%
CCCCNc1c(-c2ccc(OC)c(Sc3ccc(OC)cc3)c2)nc2ccccn12	?	16%	?	11%	-43%
Cn1nc(-c2ccccc2)c(CSc2ccccc2)c1Cl	?	15%	13µM*	11%	3%
Nc1ncnc(N)c1NC(=O)c1ccc(OCc2ccccc2)cc1	/	/	/	/	-4%
NC(=O)c1[nH]cnc1N=NN(CCO)Cc1ccccc1	/	/	/	/	-11%
CCCc1ccc(-c2cc(C(=O)NC3=NCCS3)c3ccccc3n2)cc1	-24%	2%	?	9%	8%
COCCn1c(=O)[nH]c(=O)c2c1nc(-c1cc(Br)c3c(c1)OCO3)n2Cc1ccccc1	2%	2%	?	-4%	0%
O=c1nc2ccccc2c2n1CC(CN1CCN(C(c3ccccc3)c3ccccc3)CC1)N2 (stereo not drawn)	-2%	0%	?	4%	-20%
O=C1c2cc3c(cc2CCC1c1ccc2c(c1)OCO2)OCO3 (stereo not drawn)	/	/	/	/	-16%
CC1(C)CC(=O)c2c(nc3ccccc3c2N)C1	-1%	10%	13%	11%	11%
CCOC(=O)c1cc2c(=O)n3ccccc3nc2n(Cc2ccc(Cl)cc2)c1=N	2.1µM*	/	1.6µM*	/	14%
CCOC(=O)/C=C/C(=O)Nc1ccc(Oc2ccccc2)cc1	18%	1%	16µM*	3%	-22%
C=C[C@@H]1c2cc(C)ccc2N(S(=O)(=O)c2ccc(C)cc2)[C@H](c2ccc(OC(C)=O)cc2)C1(C#N)C#N	21%	1%	3.3µM*	0%	-42%
Cc1ccc(/C=C/C(=O)N2CC(C)CC(C)C2)o1 (stereo not drawn)	16µM*	3%	23µM*	-2%	-58%
COCCOC(=O)c1[nH]c2c(c1C)C(=O)CC(c1ccco1)C2 (stereo not drawn)	1µM*	-1%	8.2µM*	3%	-2%
O=C(COC(=O)c1ccc(Sc2ccccc2)c([N+](=O)[O-])c1)NC1CCCc2ccccc21 (stereo not drawn)	-2%	-1%	-1%	2%	-5%
CC1CN(C(=O)c2cc(S(=O)(=O)N3CCN(c4ccccc4)CC3)ccc2Cl)CC(C)O1 (stereo not drawn)	-5%	-3%	6%	9%	-31%
CCOC(=O)Cc1c(C)nc2c(-c3cccc(Br)c3)c[nH]n2c1=O	18µM*	1%	7.3µM*	-2%	?
Cc1nn(-c2ccccc2)c(N2CCCC2)c1/C=N/NC(=O)c1ccccc1O	1%	-7%	?	-5%	-3%
O=C(Nc1ccc2oc(-c3ccncc3)nc2c1)c1ccc([N+](=O)[O-])o1	2.6µM*	16%	4.1µM*	-17%	-66%
